Drawing on PubChem BioAssay (Tox21), this text covers Potency and outcome for 9 compounds.

Experiment [1] has as its target Peroxisome proliferator-activated receptor delta (Homo sapiens) (UniProt Q03181). As to the kind of experiment: qHTS assay to identify small molecule agonists of the peroxisome proliferator-activated receptor delta (PPARd) signaling pathway (AID 743212). Further: potency means the concentration at half of the fitted maximal effect. The gist of the method:
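Read-out: beta-lactamase FRET fluorescence after 2 h room-temperature incubation with LiveBLAzer B/G substrate. Cells were HEK293H carrying a UAS-bla reporter for PPARd, treated at 37 C with DMSO-dissolved compounds.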

For experiment [2] the target is unchanged. Put plainly: qHTS assay to identify small molecule antagonists of the peroxisome proliferator-activated receptor delta (PPARd) signaling pathway (AID 743215; active means well fitted inhibition curve with a large enough effect in the signal ratio in the repeat runs, not every such curve was filed as active; the % refers to the signal ratio;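 further: cells stimulated with agonist L165041 at 300 nM final during compound exposure; series mostly up to about 62 µM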). The gist of the method:
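Agonist L165041 (300 nM final) added with compound to PPARd-bla HEK293H UAS-bla reporter cells; 17 h incubation at 37 C. Read-out: LiveBLAzer FRET substrate, 2 h at room temperature, fluorescence intensity.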

The nature of experiment [3]: qHTS assay to identify small molecule agonists of the farnesoid-X-receptor (FXR) signaling pathway - cell viability counter screen (AID 743218; active means well fitted curve in the direction sought with a large enough effect in the repeat runs; an effect the other way counts as inactive or inconclusive; further: nearly all actives have a fitted effect of over 45% in size). The gist of the method: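 Viability counter screen in the same wells: CellTiter-Glo luminescence, 30 min room-temperature incubation, measured after the beta-lactamase read. Cells were GeneBLAzer FXR-UAS-bla HEK 293T, compound-treated 16 h at 37C.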

Experiment [4] is described as follows: qHTS assay to identify small molecule antagonists of the farnesoid-X-receptor (FXR) signaling pathway - cell viability counter screen (AID 743221; active means well fitted cell-killing curve with a large enough effect in the repeat runs, not every such curve was filed as active; further: nearly all actives have a fitted effect of over 50% in size). The gist of the method:
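GeneBLAzer FXR-UAS-bla HEK 293T cells, compound plus chenodeoxycholic acid (50 uM final), 16 h at 37 C. CellTiter-Glo added to the same wells after the beta-lactamase read; luminescence read after 30 min at room temperature as viability.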
For orientation: In qHTS, concentration-response curves come from the screen itself.

Experiment [5] in a line: qHTS assay to identify small molecule antagonists of the vitamin D receptor (VDR) signaling pathway - cell viability counter screen (AID 743225; active means well fitted curve in the direction sought with a large enough effect in the repeat runs; an effect the other way counts as inactive or inconclusive; further: nearly all actives have a fitted effect of over 50% in size). In outline: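 VDR-UAS-bla HEK 293T cells were plated and incubated 4 h at 37C, then dosed with compound plus 3 nM (final) 1-alpha,25-dihydroxyvitamin D3 for 16 h. After the 2 h beta-lactamase read, viability in the same wells was read as CellTiter-Glo luminescence after 30 min at room temperature.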

Experiment [6] can be described thus: qHTS assay to identify small molecule agonists of the NFkB signaling pathway (AID 1159509; active means well fitted curve in the direction sought with a large enough effect in the signal ratio in the repeat runs, not every such curve was filed as active; the % refers to the signal ratio; further: series mostly up to about 61 µM). In outline: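 Readout: FRET fluorescence, 405 nm excitation, 460/530 nm emission; beta-lactamase expression disrupts FRET. Cells: ME-180 stably carrying NF-kB-driven bla reporter. Compound exposure 5 hr, 37 C, 5% CO2.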
Experiment [7] can be described thus: qHTS assay to identify small molecule agonists of the NFkB signaling pathway - cell viability counter screen (AID 1159515). Further: series mostly up to about 61 µM; nearly all actives have a fitted effect of over 55% in size. In outline: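 Read by CellTiter-Glo luminescence (30 min, room temperature) in the wells also used for the beta-lactamase FRET read. ME-180 NFkB-bla cells at 2,000 per well were plated overnight, then exposed to compound for 5 hr at 37 C.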

Experiment [8] is described as follows: qHTS assay to identify small molecule agonists of the endoplasmic reticulum stress response signaling pathway (AID 1159516; active means well fitted activation curve with a large enough effect in the signal ratio in the repeat runs, not every such curve was filed as active; the % refers to the signal ratio). In outline:
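Ratiometric FRET readout (405 nm excitation; 460 and 530 nm emission) of a beta-lactamase gene driven by the ER stress response element, after 2 hr substrate loading. HeLa ESRE-bla cells were seeded overnight and treated with compounds for only 5 hr at 37 C.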

A short description of experiment [9]: qHTS assay to identify small molecule agonists of the endoplasmic reticulum stress response signaling pathway - cell viability counter screen (AID 1159517). Further: series mostly up to about 61 µM; nearly all actives have a fitted effect of over 50% in size. In outline: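 Steps: seed 1,500 ESRE-bla HeLa cells per well; incubate overnight at 37 C, 5% CO2; add compounds in DMSO for 5 hr; run FRET substrate 2 hr RT; add CellTiter-Glo, wait 30 min, read luminescence.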

The target of experiment [10] is Nuclear receptor ROR-gamma (Homo sapiens) (UniProt P51449). As to the kind of experiment: qHTS assay to identify small molecule antagonists of the retinoid-related orphan receptor gamma (ROR-gamma) signaling pathway (AID 1159521; active means well fitted curve in the direction sought with a large enough effect in the repeat runs; an effect the other way counts as inactive or inconclusive; further: nearly all actives have a fitted effect of over 50% in size; further: potency means the concentration at half of the fitted maximal effect). The gist of the method: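 Tet-on ROR-gamma CHO cells with ROR response element-luciferase reporter; compounds added 2 hr before 1 uM doxycycline induction, then 16 hr at 37 C. Antagonism scored as decreased ONE-Glo luminescence.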

A short description of experiment [11]: qHTS assay to identify small molecule agonists of the AP-1 signaling pathway - cell viability counter screen (AID 1159525). Further: nearly all actives have a fitted effect of over 55% in size. The gist of the method:
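Same-well cytotoxicity counter screen of the Tox21 10K library in ME-180 cells. The readout is ATP-dependent luminescence after 5 h compound treatment. Data are normalised to DMSO and tetra n-octyl ammonium bromide controls.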

The nature of experiment [12]: qHTS assay to identify small molecule agonists of the AP-1 signaling pathway (AID 1159526).
The nature of experiment [13]: qHTS assay to identify small molecule antagonists of the peroxisome proliferator-activated receptor delta (PPARd) signaling pathway - cell viability counter screen (AID 743213; active means well fitted curve in the direction sought with a large enough effect in the repeat runs; an effect the other way counts as inactive or inconclusive; further: nearly all actives have a fitted effect of over 50% in size). In outline:
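CellTiter-Glo was added to PPARd-bla HEK293H wells following 17 h compound treatment in the presence of 300 nM L165041. Luminescence was recorded after 30 min at room temperature.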

Experiment [14] concerns the target Bile acid receptor (Homo sapiens) (UniProt Q96RI1). As to the kind of experiment: qHTS assay to identify small molecule antagonists of the farnesoid-X-receptor (FXR) signaling pathway (AID 743217; active means well fitted inhibition curve with a large enough effect in the signal ratio in the repeat runs, not every such curve was filed as active; the % refers to the signal ratio). The gist of the method:
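Antagonist mode: chenodeoxycholic acid at 50 uM final stimulates a UAS-driven beta-lactamase reporter in HEK 293T FXR-bla cells during 16 h, 37C compound exposure. Read-out is FRET substrate fluorescence after 2 h at room temperature.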

For experiment [15] the target is unchanged. As to the kind of experiment: qHTS assay to identify small molecule agonists of the farnesoid-X-receptor (FXR) signaling pathway (AID 743220; active means well fitted activation curve with a large enough effect in the signal ratio in the repeat runs, not every such curve was filed as active; the % refers to the signal ratio). In outline: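 FXR-UAS-bla HEK 293T cells carrying a UAS-driven beta-lactamase reporter were plated for 5 h at 37C/5% CO2, then exposed to DMSO-dissolved Tox21 10K compounds for 16 h at 37C. A LiveBLAzer B/G FRET substrate was loaded for 2 h at room temperature before fluorescence reading.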

Experiment [16] is described as follows: qHTS assay to identify small molecule agonists of the vitamin D receptor (VDR) signaling pathway - cell viability counter screen (AID 743224; active means well fitted curve in the direction sought with a large enough effect in the repeat runs; an effect the other way counts as inactive or inconclusive). The gist of the method:
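Counter screen run in the same wells as the VDR-bla reporter assay: CellTiter-Glo luminescence, 30 min at room temperature, after 16 h compound treatment at 37C of cells pre-plated for 4 h.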

Experiment [17] can be described thus: qHTS assay to identify small molecule antagonists of the retinoid-related orphan receptor gamma (ROR-gamma) signaling pathway - cell viability counter screen (AID 1159520; active means well fitted curve in the direction sought with a large enough effect in the repeat runs; an effect the other way counts as inactive or inconclusive; further: nearly all actives have a fitted effect of over 50% in size). In outline: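 Tet-on ROR gamma CHO cells were given compounds for 2 hr, then doxycycline hyclate at 1 uM final, and incubated 16 hr at 37 C. Viability was measured as ATP content by CellTiter-Glo luminescence.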

The nature of experiment [18]: qHTS assay to identify small molecule agonists of the peroxisome proliferator-activated receptor delta (PPARd) signaling pathway - cell viability counter screen (AID 743211; active means well fitted curve in the direction sought with a large enough effect in the repeat runs; an effect the other way counts as inactive or inconclusive; further: nearly all actives have a fitted effect of over 55% in size). In outline: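 PPARd-bla HEK293H cells (3000/well) were pre-incubated 5 h at 37 C, then exposed to compound for 17 h at 37 C. After 2 h with LiveBLAzer substrate, CellTiter-Glo was added to the same wells; luminescence read after 30 min at room temperature.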

In experiment [19] the target is Vitamin D3 receptor (Homo sapiens) (UniProt P11473). As to the kind of experiment: qHTS assay to identify small molecule agonists of the vitamin D receptor (VDR) signaling pathway (AID 743222). The gist of the method: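 Agonist mode, beta-lactamase reporter: fluorescence from LiveBLAzer B/G FRET substrate (2 h, room temperature) read after 16 h compound treatment at 37 C of VDR-bla cells, which were pre-incubated 4 h after seeding.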

For experiment [20] the target is unchanged. As to the kind of experiment: qHTS assay to identify small molecule antagonists of the vitamin D receptor (VDR) signaling pathway (AID 743223; active means well fitted inhibition curve with a large enough effect in the signal ratio in the repeat runs, not every such curve was filed as active; the % refers to the signal ratio). The gist of the method:
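VDR-bla cells were treated with compound plus 3 nM final 1alpha,25-dihydroxyvitamin D3 for 16 h at 37C. Beta-lactamase reporter read by B/G FRET substrate fluorescence after 2 h at room temperature. qHTS format.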

Records with an inconclusive call do not appear. A number with no mark means an inactive call. Active and inactive are the calls of the source. Unless noted, the call rests on the fitted dose curve.

Chain of Vitamin D3 receptor (Homo sapiens) (P11473 whole entry, looked up): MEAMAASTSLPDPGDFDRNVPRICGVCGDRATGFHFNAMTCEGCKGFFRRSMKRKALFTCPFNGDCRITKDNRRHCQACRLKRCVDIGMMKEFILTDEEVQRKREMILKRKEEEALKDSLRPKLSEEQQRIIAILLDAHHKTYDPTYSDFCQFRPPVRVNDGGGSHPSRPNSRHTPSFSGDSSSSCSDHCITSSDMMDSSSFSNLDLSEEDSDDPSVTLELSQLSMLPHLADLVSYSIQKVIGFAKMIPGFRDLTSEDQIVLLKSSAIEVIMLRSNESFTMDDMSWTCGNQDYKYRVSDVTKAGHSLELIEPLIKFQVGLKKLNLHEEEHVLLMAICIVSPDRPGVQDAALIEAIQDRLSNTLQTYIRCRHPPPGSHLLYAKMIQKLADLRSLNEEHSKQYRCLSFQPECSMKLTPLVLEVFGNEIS
Chain of Peroxisome proliferator-activated receptor delta (Homo sapiens) (Q03181 whole entry, looked up): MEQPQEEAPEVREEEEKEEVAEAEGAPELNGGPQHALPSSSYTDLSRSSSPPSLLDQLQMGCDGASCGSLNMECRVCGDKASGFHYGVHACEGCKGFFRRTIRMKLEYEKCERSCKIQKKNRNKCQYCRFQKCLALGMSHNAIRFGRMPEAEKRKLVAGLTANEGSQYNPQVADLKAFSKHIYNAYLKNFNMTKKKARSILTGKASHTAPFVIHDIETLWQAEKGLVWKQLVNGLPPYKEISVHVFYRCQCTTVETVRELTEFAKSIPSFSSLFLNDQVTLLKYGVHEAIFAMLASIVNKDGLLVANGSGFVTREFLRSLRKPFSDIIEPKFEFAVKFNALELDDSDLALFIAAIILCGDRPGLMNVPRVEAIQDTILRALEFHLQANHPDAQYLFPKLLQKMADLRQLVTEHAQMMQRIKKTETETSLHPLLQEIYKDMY
Chain of Bile acid receptor (Homo sapiens) (Q96RI1 whole entry, looked up): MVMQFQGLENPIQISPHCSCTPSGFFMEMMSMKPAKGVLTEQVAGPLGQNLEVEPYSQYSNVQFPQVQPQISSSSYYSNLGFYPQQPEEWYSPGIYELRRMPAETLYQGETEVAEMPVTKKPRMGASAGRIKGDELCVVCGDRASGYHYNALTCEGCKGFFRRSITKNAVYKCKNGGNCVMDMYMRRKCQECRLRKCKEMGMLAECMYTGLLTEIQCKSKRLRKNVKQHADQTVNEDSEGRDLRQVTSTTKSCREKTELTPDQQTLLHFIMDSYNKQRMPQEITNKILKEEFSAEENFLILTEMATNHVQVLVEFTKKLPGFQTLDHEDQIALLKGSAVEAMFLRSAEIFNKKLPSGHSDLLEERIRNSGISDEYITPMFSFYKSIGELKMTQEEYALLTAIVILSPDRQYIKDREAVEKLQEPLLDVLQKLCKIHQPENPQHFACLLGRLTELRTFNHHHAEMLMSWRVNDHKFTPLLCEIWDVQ

With `CCCCCCCCCCCC[N+](C)(C)CCCS(=O)(=O)[O-]`, the Potency entry in [1], in [2], in experiment [3], in experiment [4], in [5] and in experiment [10] was “inactive” throughout. In addition, the outcome in experiment [6], in experiment [7], in [8], in experiment [9], in [11] and in [12] was inactive.

On to `CO/N=C1\CN(c2nc3c(cc2F)c(=O)c(C(=O)O)cn3C2CC2)CC1CN` (stereo not given), for which the Potency entry in experiment [1], in experiment [13], in [2], in experiment [14], in experiment [3] and in experiment [15] was “inactive” each time. Moreover, the Potency result in [4], in experiment [16], in [5] and in [17] was “inactive” in each case. The result in experiment [6], in [7], in [8], in experiment [9] and in experiment [11] was inactive.

In the case of `O=C(c1ccc(O)cc1)c1ccc(Cl)cc1`, the Potency result in [18], in experiment [13], in [3], in [15], in experiment [4] and in [16] was “inactive” in each case. Further, the Potency result in experiment [5] and in [10] was “inactive” in each case. Besides, the outcome in experiment [19], in [6], in experiment [7], in [8], in experiment [9] and in experiment [11] was inactive. Further, the compound was classed as inactive in [12].

Turning to `CC[C@H](NC(=O)c1cc(F)ccc1NS(=O)(=O)c1cccc2cccnc12)c1ccccc1`, the Potency result in experiment [18], in experiment [1], in experiment [3], in experiment [15], in experiment [4] and in experiment [16] was “inactive” each time. Moreover, in experiment [5], the Potency entry was “inactive”. The outcome in [20], in experiment [6], in [7], in experiment [8], in experiment [9] and in experiment [11] was inactive. The Potency in experiment [10] was 10.3 µM (active).

In the case of `CCCc1c(OCCCOc2ccc(OCC(=O)O)cc2)ccc(C(C)=O)c1O`, the Potency in experiment [1] was 0.011 µM (active). For the same compound, the Potency entry in experiment [14], in [4], in experiment [16], in experiment [5] and in experiment [17] was “inactive” each time. Also, the compound was classed as inactive in [20], in [6], in experiment [7], in experiment [8], in experiment [9] and in experiment [11].

For `CCCCCCOC(=O)C(C)C`, the Potency entry in experiment [18], in experiment [1], in experiment [13], in [2], in experiment [14] and in experiment [3] was “inactive” each time. The Potency result in experiment [15], in [4], in experiment [16], in experiment [5] and in experiment [10] was “inactive” in each case. The compound was called inactive in experiment [19], in [20], in experiment [6], in experiment [7], in [8] and in [9]. Further, the compound was called inactive in experiment [11] and in [12].

For `O=C(CCC1CCN(Cc2ccccc2)CC1)c1ccc2c(c1)NCCCC2`, the Potency entry in [13], in experiment [3], in experiment [4] and in [17] was “inactive” in each case. For the same compound, the call in experiment [6], in [7], in experiment [8], in [9] and in experiment [11] was inactive.

For `CC(=O)[C@H]1CC[C@H]2[C@@H]3C[C@H](C)C4=CC(=O)CC[C@]4(C)[C@H]3[C@@H](O)C[C@]12C`, the Potency entry in experiment [18], in experiment [1], in experiment [13], in [3], in [15] and in [4] was “inactive” in each case. The Potency result in [16], in [5] and in experiment [17] was “inactive” in each case. The compound was classed as inactive in experiment [19], in [20], in experiment [6], in experiment [7], in [8] and in experiment [9]. In addition, the compound was called inactive in experiment [11].

Consider `Fc1ccccc1[C@@H](F)COC1CCC(Nc2ncnc3[nH]ncc23)CC1` (stereo not given in full), for which the Potency result in [1], in [13], in experiment [3], in experiment [15] and in [4] was “inactive” each time. The result in [19], in [6], in [7], in [8], in [9] and in experiment [11] was inactive. Also, the compound was called inactive in experiment [12]. Further, in experiment [10], the Potency is 12.2 µM (active).
